ELG1 DNA repair – blocks ELG1-dependent DNA repair in HEK293T cells; HEK293T ELG1-luciferase reporter, luminescence, 16 h; DNA damage induced by 5-fluorouridine; Potency, µM (highest dose often 46.1 µM), without a hit: top-dose activity change, negative = inhibition, most hits filed as inhibitors; actives 2.3% (n = 330,000); further: on the % scale 0 is the no-effect control and ±100 the full control effect; nearly all actives have a fitted effect of over 55% in size
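Luminescence from the luciferase reporter, measured 30 min after ONE-Glo reagent at room temperature, was the read-out. Beforehand, 2,000 cells per well were exposed for 16 hr at 37 °C to 5-fluorouridine together with compound or vehicle.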
SMN2 splice enh – SMN2 splice variant enhancement. HEK293 SMN2-luciferase splicing reporter, luminescence, 30-36 h. Potency, µM (titrated, usually from 46.1 µM), for the others: at the highest dose activity change, positive = activation, actives largely listed as activators. actives 2.8% (n = 210,000); further: % of control where 0% means no effect; nearly all actives have a fitted effect of over 55% in size
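HEK293 cells carry an SMN2 minigene-luciferase reporter in which exon 7 inclusion puts luciferase in frame. Cells were seeded at 2000 cells/well, attached for 10-12 hours, then exposed to compounds for 30-36 hours at 37C before ONE-Glo luminescence.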
Rab9 prom act – activates the Rab9 promoter; Huh7 Rab9 promoter-luciferase reporter, luminescence, 24 h; Potency, µM (highest dose often 9.22 µM), for the others: top-dose activation, negative = inhibition, usual class: activators; actives 2.8% (n = 320,000); further: % of control where 0% means no effect; nearly all actives have a fitted effect of over 60% in size
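Huh7 cells stably carrying a Rab9 promoter-luciferase reporter, 1500 cells per well in OP-MEM I with 10% FBS, treated with compound 24 hours at 37C. Luciferase activity read by luminescence after 10 minutes with Amplite reagent.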
FLuc modulator – inhibits or activates purified firefly luciferase, miR-21 counter-screen. P08659. purified FLuc, Km substrates, luminescence inhibition. Potency, µM (titrated, usually from 57.5 µM), for inactives: at the top dose activity change, negative = inhibition, usual class: inhibitors. actives 6.9% (n = 360,000). AID 588342;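 further: plate controls were vehicle for no effect and reference inhibitor for full effect; nearly all actives have a fitted effect of over 55% in size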
Target sequence (P08659 whole entry, looked up): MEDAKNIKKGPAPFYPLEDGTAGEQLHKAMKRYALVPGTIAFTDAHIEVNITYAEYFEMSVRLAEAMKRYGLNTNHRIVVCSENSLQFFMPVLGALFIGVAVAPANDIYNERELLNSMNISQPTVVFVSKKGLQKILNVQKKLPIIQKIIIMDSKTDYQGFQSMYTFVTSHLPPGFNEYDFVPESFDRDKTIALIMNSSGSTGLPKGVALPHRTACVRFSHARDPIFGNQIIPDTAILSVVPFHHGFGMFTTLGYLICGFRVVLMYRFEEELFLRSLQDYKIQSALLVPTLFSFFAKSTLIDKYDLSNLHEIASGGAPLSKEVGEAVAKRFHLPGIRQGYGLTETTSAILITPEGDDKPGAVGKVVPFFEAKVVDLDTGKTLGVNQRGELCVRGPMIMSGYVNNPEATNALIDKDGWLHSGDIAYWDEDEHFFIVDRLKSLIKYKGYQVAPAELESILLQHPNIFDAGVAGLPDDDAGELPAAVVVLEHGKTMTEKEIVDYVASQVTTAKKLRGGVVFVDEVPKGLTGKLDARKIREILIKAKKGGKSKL
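Purified P. pyralis luciferase, 10 nM final, with Km-level 10 uM D-luciferin and 10 uM ATP in 50 mM Tris acetate pH 7.5, 10 mM Mg acetate, 0.01% Tween-20, 0.05% BSA; 6-point qHTS titration about 60 µM downward; luminescence read.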
NPC1 promoter act – NPC1 promoter activation. Huh7 NPC1 promoter luciferase reporter, 24 h. Potency, µM (series often up to 9.22 µM), inactives show at the highest dose activation, usual class: activators. actives 2.4% (n = 320,000); further: % of control where 0% means no effect; nearly all actives have a fitted effect of over 60% in size
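Cells: Huh7 expressing luciferase under the NPC1 promoter, 1500/well. Seeded 2 h, compound added, incubated 24 h at 37 °C. Luciferase reagent, 10 min ambient, then luminescence.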
ELG1 genotox – genotoxicity induction in ELG1-luciferase HEK293T cells. AID 504466. actives 1.3% (n = 330,000). Potency, µM (doses to about 46 µM), for the others: at the highest dose activity change, positive = activation, usual class: activators. HEK293T ELG1-luciferase reporter, luminescence, 16 h; further: % of control where 0% means no effect; nearly all actives have a fitted effect of over 60% in size
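Cells (2,000/well) expressing the ELG1-luciferase fusion are dosed by pin tool and kept 16 hr at 37 °C, 5% CO2. Signal comes from ONE-Glo luciferase reagent after 30 min at room temperature.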
Starred values were filed as active, the others as inactive; ? = inconclusive; . = no result shown; [ ] = remark or other dose. Rows were chosen to be rich in hits. Some 9.2% of all compounds tested hit in one or more screens of this group. The call rests on the fitted dose curve; in most records, active means well fitted curve in the direction sought with a large enough effect; inconclusive means small, poorly fitted or top-dose-only effect, or another doubt; inactive means no such curve, though single readings can be large; an effect the other way counts as inactive or inconclusive. Potency means the concentration at half of the fitted maximal effect.

SMILES	ELG1 DNA repair	SMN2 splice enh	Rab9 prom act	FLuc modulator	NPC1 promoter act	ELG1 genotox
O=C(CSc1nnc(NC(=O)NC2CCCCC2)s1)Nc1ccccc1F	.	.	.	3.01µM*	.	.
CCCNC(=O)C1CC(=O)N(c2ccc(OCc3ccc(F)cc3)cc2)C1 (stereo not given)	?	.	0.891µM*	4.78µM*	0.631µM*	6.51µM*
COc1ccc(NC(=O)CSc2nnc(NC(=O)NC3CCCCC3)s2)cc1OC	.	.	.	2.39µM*	.	.
C/C(=N/NC(=O)c1ccc(C)s1)c1cccnc1	?	.	?	19µM*	25.6%	?
Cc1ccc(Nc2ncccc2C(=O)O)cc1C	?	19.1%	?	16.9µM*	?	?
CCc1ccccc1NC(=O)CN(C)C(=O)CSc1nnc(Nc2ccc(C)cc2)s1	?	-23.3%	-4.4%	9.53µM*	-0.3%	-3.0%
CCn1c(Cc2ccccc2)nnc1SCC(=O)Nc1ccc2c(c1)OCO2	-1.0%	-13.0%	-5.3%	-1.4%	?	-0.7%
CC1CCC2C(C)(C)C3CC12CC[C@]3(C)O (stereo not given in full)	.	4.3%	.	.	.	.
O=c1cc(-c2cc(O)c(O)c(O)c2)oc2cc(O)cc(O)c12	.	-7.0%	.	.	.	.
C=CCn1cnc2c(c1=O)c1nc3ccccc3nc1n2-c1ccccc1	-5.7%	-10.4%	6.0%	-0.6%	0.9%	-2.3%
CC1CCN(S(=O)(=O)c2ccc3c(c2)N(CC(=O)NCCN(C)C)C(=O)CO3)CC1	.	-1.7%	.	-0.9%	.	.
COc1ccc(/C=N/NC(=O)c2ccco2)cc1OCc1ccccc1	-12.7%	.	-4.3%	-12.3%	0.2%	-1.3%
CS(=O)(=O)Nc1ccc(C2=NN(S(C)(=O)=O)C(c3ccccc3)C2)cc1 (stereo not given)	?	?	17.6%	-17.9%	8.4%	7.3%
Cc1ccc(S(=O)(=O)Nc2ccc(NC(=O)c3cccs3)cc2)cc1	?	11.2µM*	-1.7%	-4.1%	-5.6%	-3.8%
COC(=O)c1cnn(-c2ccc(C(=O)Nc3cc(OC)c(OC)c(OC)c3)cc2)c1N	.	.	.	-7.0%	.	.
COc1cc(/C=N/Nc2nc(Nc3ccccc3)nc(-n3nc(C)cc3C)n2)cc(OC)c1OC	1.84µM*	-7.4%[1.84 µM]	2.8%	2.69µM*	13.8%	-15.6%
Cc1ccccc1N1CCN(S(=O)(=O)c2nnc(NC(=O)c3ccc(C(C)C)cc3)s2)CC1	.	.	.	23.9µM*	.	.
O=C(c1ccc2c(=O)n3c(nc2c1)CCCCC3)N1CCCCC1	?	.	-4.6%	1.7%	-3.2%	1.1%
NNc1nc2sc3c(c2c(=O)n1-c1ccccc1)CCCC3	-24.6%	.	0.8%	12µM*	-6.2%	4.9%
COCCCn1cnc2c(c1=O)c1nc3ccccc3nc1n2-c1ccccc1	0.0%	-6.7%	1.8%	2.4%	1.2%	-1.2%
Cc1nc2nc(NC(=O)c3ccc(F)cc3)[nH]n2c(=O)c1Cc1ccccc1	.	6.3%	.	?	.	.
COc1ccc(-c2nc(CSCC(=O)N3CCN(c4ccccc4F)CC3)c(C)o2)cc1	.	-65.5%	.	-17.8%	.	.
Cc1ccc(C(=O)/C=C/c2ccc(-c3ccc(C)cc3)o2)cc1	24.5%	25.1%[1.84 µM]	2.1%	-5.0%	0.8%	9.5%
O=C(CCc1nnc(Cc2cccc(C(F)(F)F)c2)o1)NCC(F)(F)F	21.4%	9.1%	-3.2%	-9.9%	-0.4%	6.4%
Oc1ccc(/C=N/Nc2nc(-c3ccc(Cl)cc3)cc(C(F)(F)F)n2)cc1	25.9µM*	-24.1%	-3.2%	26.9µM*	1.5%	-7.4%
SMILES	ELG1 DNA repair	SMN2 splice enh	Rab9 prom act	FLuc modulator	NPC1 promoter act	ELG1 genotox
COc1cccc(C(=O)N=c2sc3c(C)ccc(OC)c3n2C)c1	?	2.82µM*	0.708µM*	0.675µM*	0.708µM*	0.651µM*
CCC1CCCCN1C(=O)CSc1nc2c([nH]c3ccccc32)c(=O)n1C (stereo not given)	23.1µM*	-19.6%	-1.9%	1.9%	0.2%	-8.6%
COc1ccc2oc(=O)c(C(=O)Nc3ccc(C(=O)O)cc3)cc2c1	.	-1.5%	.	6.75µM*	.	.
S=C(NC1CCCC1)N1CCN(C/C=C/c2ccccc2)CC1	18.3µM*	-42.0%	-19.5%	-1.1%	-18.8%	-2.6%
CC1(NC(=O)CC[N+](C)(C)CCO)CS(=O)(=O)CC1S(=O)(=O)[O-] (stereo not given)	-1.7%	5.1%	0.6%	0.5%	0.7%	5.5%
O=c1c(-c2ccc(Cl)cc2)c[nH]n1-c1ccccc1	?	.	-0.4%[1.84 µM]	9.53µM*	?	12.2%
Cc1oc2c(cc(NS(=O)(=O)c3ccc(Br)cc3)c3ccccc32)c1C(=O)OCc1ccccc1	.	-9.6%	.	-19.9%	.	.
Cc1ccc2nc(-c3ccc(S(=O)(=O)N4CCOCC4)cc3)cn2c1	?	4.6%	15.5%	-9.9%	1.6%	23.1µM*
CCCOC(=O)c1ccc(NC(=O)c2cc(OC)c(OC)c(OC)c2Br)cc1	-23.5%	-19.5%	-9.3%	1.0%	0.1%	-13.3%
CCOc1ccc2nc(N3CCN(C(=O)c4ccco4)CC3)sc2c1	.	.	.	21.3µM*	.	.
C=CCNC(=O)C1CC(=O)N(c2ccc(OCc3ccc(F)cc3)cc2)C1 (stereo not given)	?	.	1.41µM*	7.57µM*	1.12µM*	18.3µM*
Cc1nc(NCc2ccccc2)c2nc(-c3ccccc3)n(CC(C)(C)CN(C)C)c2n1	.	-7.9%	.	.	.	.
O=C1CN(S(=O)(=O)c2ccccc2)c2ccccc2N1	?	.	-7.6%	-5.3%	-1.3%	-4.1%
CCN1CCc2c(sc(NC(=O)C3COc4ccccc4O3)c2C(N)=O)C1 (stereo not given)	?	.	?	-2.8%	?	18.3µM*
CCCCC(=O)Nc1nc(C)c(-c2csc(Nc3ccccc3OC)n2)s1	16.4µM*	-11.4%	-6.1%	?	-4.4%	-3.9%
CC(=O)NCc1ccc(-c2csc(-c3cccs3)n2)cc1	?	.	2.24µM*	5.36µM*	2µM*	?
CC(/C=N/NC(=O)c1cccnc1)=C\c1ccco1	?	?	?	-2.1%[2.3 µM]	15.6%	14.1%
Cc1csc2c(N3CCN(C(=O)Nc4ccccc4)CC3)ncnc12	?	.	-17.8%	?	-1.4%	-6.4%
CC(C)(C)C(=O)CSc1ncnc2c1cnn2-c1ccccc1	?	.	0.631µM*	1.2µM*	0.708µM*	?
CCN(C(=O)CCS(=O)(=O)c1cc(Br)cc2c1N(C(=O)C1CC1)CC2)c1cccc(C)c1	.	-3.5%	.	-2.4%	.	.
C=CC[C@@H](Cc1ccc(F)cc1)C(=O)OC[C@H]1CCCN1C(=O)[C@@H](CC=C)CC(=O)N[C@H](CO)Cc1ccccc1	?	.	.	.	.	-9.2%
COc1ccc2nc(N(Cc3cccnc3)C(=O)c3ccco3)sc2c1	.	.	.	16.9µM*	.	.
Cc1ccc(C2=NN(CC(=O)NCCCN(CC(C)C)CC(C)C)C(=O)CC2)cc1	.	.	.	2.1%	.	.
